RGS4-Gao reg: modulates binding of RGS4 to human Galphao. P09471. Multiplexed bead flow cytometry; actives lie on both sides. binding response (% of control), % at 10 µM. 220,000 compounds, 0.33% hits. AID 1415; in the data active = binding response below about 49% or above about 150%; inactive = in between;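 note: fluorescent Galphao activated with aluminum fluoride binding bead-coupled RGS4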
RGS16-Gao: modulates binding between human RGS16 and Galphao; O15492+P09471; bead-based flow cytometry RGS16-Galphao binding, fluorescence; actives lie on both sides; binding response (% of control), % at 10 µM; 220,000 compounds, 0.38% hits; AID 1441;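 note: Galphao activated by GDP with aluminum fluoride before binding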
RGS7-Gao: modulates binding of RGS7 to human Galphao | P09471 | Multiplexed bead flow cytometry; actives lie on both sides | binding response (% of control), % at 10 µM | 220,000 compounds, 0.35% hits; in the data active = binding response below about 49% or above about 150%; inconclusive = no clear call, values can overlap the other calls; inactive = in between;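 note: fluorescent Galphao held in activated GDP-AlF4 state binding bead-coupled RGS7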
RGS8-Gao: modulates binding of RGS8 to human Galphao; P09471; multiplexed bead flow cytometry; actives lie on both sides; response (percent of control binding), % at 10 µM; 220,000 compounds, 0.34% hits; AID 1423; in the data active = response below about 60% or above about 140%; inactive = in between;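 note: Galphao activated as the GDP aluminium fluoride complex binding bead-coupled RGS8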
RGS4-Gao HTS: regulators of human RGS4-Galphao interaction | shares compounds with RGS16-Gao | multiplexed bead flow cytometry, RGS–Galpha-o binding | RGS4–Galpha-o binding response, % at 10 µM | 1,600 compounds, 99% hits;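 note: fluorescently labeled Galpha-o bound to GDP with aluminium fluoride binding biotinylated RGS beads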
Target sequence (P09471 whole entry, looked up): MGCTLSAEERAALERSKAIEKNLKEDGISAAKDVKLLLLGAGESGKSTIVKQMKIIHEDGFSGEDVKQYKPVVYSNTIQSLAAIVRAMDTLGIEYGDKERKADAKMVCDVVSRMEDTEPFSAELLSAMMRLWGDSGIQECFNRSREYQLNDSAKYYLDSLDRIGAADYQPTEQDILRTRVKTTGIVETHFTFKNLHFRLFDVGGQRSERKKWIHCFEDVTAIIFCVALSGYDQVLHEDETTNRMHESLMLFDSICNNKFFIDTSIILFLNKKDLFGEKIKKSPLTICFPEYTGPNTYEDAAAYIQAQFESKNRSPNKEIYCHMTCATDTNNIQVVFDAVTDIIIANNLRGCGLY
Target sequence (P49798 whole entry, looked up): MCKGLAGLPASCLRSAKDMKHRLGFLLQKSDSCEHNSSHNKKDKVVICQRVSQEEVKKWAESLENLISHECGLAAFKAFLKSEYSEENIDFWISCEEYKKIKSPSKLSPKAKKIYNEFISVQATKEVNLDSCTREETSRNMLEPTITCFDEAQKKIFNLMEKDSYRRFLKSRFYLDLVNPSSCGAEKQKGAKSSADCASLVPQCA
Avidin counter: biotin-avidin bead binding disruption counter-screen; streptavidin beads, fluorescein-biotin binding, flow cytometry; AID 1783; 1,700 tested, under 10 active; inhibition, % at 10 µM; shares compounds with RGS16-Gao;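 active = inhibition above 50%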;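 note: median green fluorescence of gated singlet beads compared with DMSO control wells; 0% = DMSO wells and 100% = complete loss of bead fluorescence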
RGS8-Gao single: confirmation of regulators of human RGS8-Galphao interaction; shares compounds with RGS16-Gao; bead-based flow cytometry RGS8-Galphao binding, fluorescence; actives lie on both sides; binding response (% of control), % at 10 µM; 1,700 compounds, 3% hits; AID 1836; in the data active = binding response below about 72% or above about 130%; inactive = in between;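 note: Galphao activated as GDP AlF4 complex before binding bead RGS8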
RGS7-Gao confirm: RGS7-Galphao interaction regulation, single point confirmation | shares compounds with RGS16-Gao | bead-based flow cytometry RGS7-Galphao binding; actives lie on both sides | response (percent of control binding), % at 10 µM | 1,700 compounds, 7.8% hits; in the data active = response below about 75% or above about 130%; inactive = in between;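 note: fluorescent Galphao activated with GDP and aluminum fluoride binding bead-coupled RGS7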
RGS16-Gao conf: RGS16-Galphao interaction regulation, single point confirmation; shares compounds with RGS16-Gao; bead-based flow cytometry, RGS16-Galphao binding; actives lie on both sides; response (% of control binding), % at 10 µM; 1,700 compounds, 4% hits; AID 1838; in the data active = response below about 74% or above about 130%; inactive = in between;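 note: Galphao activated as the GDP aluminium fluoride complex binding bead-coupled RGS16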
RGS4-Gao confirm: RGS4-Galphao interaction regulation, single point confirmation; binding response (% of control), % at 10 µM; AID 1840; 1,700 compounds, 4% hits; RGS4-Galphao binding, multiplexed bead flow cytometry; actives lie on both sides; shares compounds with RGS16-Gao; in the data active = binding response below about 74% or above about 130%; inactive = in between
RGS19-Gao conf: confirmation of regulators of human RGS19-Galphao interaction; shares compounds with RGS16-Gao; bead-based flow cytometry RGS19-Galphao binding; actives lie on both sides; response (percent of control binding), % at 10 µM; 1,700 compounds, 5% hits; AID 1841; in the data active = response below about 50% or above about 160%; inactive = in between;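 note: 100% = no compound control and 0% = blank background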
Numbers without * were called inactive; ? = inconclusive; · = no result given; [ ] = remark or other dose. Shown are actives, neighbours in structure and some others; about 0.78% of the full set was active somewhere. Unless noted, the rule behind the calls is not given here.

SMILES	RGS4-Gao reg	RGS16-Gao	RGS7-Gao	RGS8-Gao	RGS4-Gao HTS	Avidin counter	RGS8-Gao single	RGS7-Gao confirm	RGS16-Gao conf	RGS4-Gao confirm	RGS19-Gao conf
CC(/C=C1\SC(=O)N(CCCC(=O)O)C1=O)=C\c1ccccc1	165*[activator]	83	160*[activator]	132	·	-1	101	98	97	98	104
CSc1nc(C)c2c(n1)N(c1ccc(F)cc1)CC2	102	96	105	103	·	·	·	·	·	·	·
COc1ccc(N(C)C(=S)Nc2ccc3nc(C)c(C)nc3c2)cc1	94	97	95	99	·	·	·	·	·	·	·
c1ccc2c(c1)ncn2Cc1nnc2sc(-c3ccc4c(c3)OCO4)nn12	99	86	101	96	·	·	·	·	·	·	·
O=C(N/N=C\c1c(O)ccc2ccccc12)c1ccc(Cn2cccn2)o1	57	12*	58	43*	57*	-1	94	88	90	93	128
CCCC(=O)Nc1cccn(Cc2ccccc2Br)c1=O	·	·	·	·	·	0	100	102	100	99	114
COc1ccc(NS(=O)(=O)c2cc([N+](=O)[O-])ccc2N/N=C\c2c(C)[nH]c3ccccc23)cc1	151*[activator]	145	136	110	·	0	101	159*[activator]	117	128*[activator]	199*[activator]
Cc1c(Cl)cccc1NC(=O)C1Cc2ccccc2CN1C(=O)c1ccccc1 (stereo not drawn)	99	96	97	99	·	·	·	·	·	·	·
CCCS(=O)(=O)N1CCC(C(=O)N2CCC(Cc3ccccc3)CC2)CC1	100	107	100	102	·	·	·	·	·	·	·
CCC(C)NS(=O)(=O)c1ccc(OCC(=O)Nc2ccc3c(c2)OCO3)cc1 (stereo not drawn)	91	96	94	100	·	·	·	·	·	·	·
O=C(COc1ccc2ccccc2c1)NCCc1ccc2c(c1)OCCO2	31*	113*[activator]	99	106*[activator]	·	-2	108	110	107	109	110
Cc1ccc(C(=O)NNC(=O)Cc2cccs2)cc1	101	99	100	100	·	·	·	·	·	·	·
CCOc1ccc(NC(=O)Cn2sc3nc(C)cc(C)c3c2=O)cc1	98	41	?	82	·	·	·	·	·	·	·
O=[N+]([O-])c1ccc(Sc2cc[n+]([O-])c3ccccc23)c([N+](=O)[O-])c1	100	102	?	99	·	·	·	·	·	·	·
Cc1ccc(CSc2nnc(C(F)(F)F)n2Cc2ccc(F)cc2)cc1	102	107	103	102	·	·	·	·	·	·	·
CCn1c(=O)c(C(=O)NCc2cccnc2)c(O)c2ccccc21	122	·	·	·	·	0	101	97	101	96	100
CCn1c(CNc2ccc(Cl)cc2)nnc1SCc1ccccc1	101	105	101	101	·	·	·	·	·	·	·
CCCC(=O)NC(NC1CCS(=O)(=O)C1)C(Cl)(Cl)Cl (stereo not drawn)	22*	15*	11*	34*	·	0	100	101	105	102	96
COc1ccc(CCNC(=O)CN(C)S(=O)(=O)c2ccc(Br)s2)cc1OC	103	241*[activator]	100	124	103*	0	98	103	103	103	112
COCCn1c(SCC(=O)Nc2nnc(C)s2)nnc1-c1ccncc1	·	·	·	·	·	0	96	101	96	104	105
CC1CCCCN1C(=O)Cn1cc(/C=C2/C(=O)Nc3ccccc32)c2ccccc21 (stereo not drawn)	50*	41	44*	55*	·	0	103	104	104	104	98
